Source: PubChem (National Center for Advancing Translational Sciences (NCATS))
Compounds with a hit are over-represented: about 11% of the library has one in this group of screens.
VACV Venus inh: inhibitors of vaccinia virus (Venus reporter). AID 720580. 330,000 tested, 0.46% active. Vaccinia virus Venus reporter expression, fluorescence. Potency, µM (top dose mostly 36.5 µM), for the others: top-dose activity change, negative = inhibition, actives largely listed as inhibitors; calls by dose curve; tested in A549 cells; note: % is set by controls: 0 for no effect and ±100 for the full control effect; nearly all actives have a fitted effect of over 30% in size
Pf growth 96h: P. falciparum growth inhibition at 96 hours. 320,000 tested, 6.9% active. P. falciparum luciferase reporter growth, 96 h. Potency, µM (doses to about 28.7 µM), for inactives: at the highest dose activity change, negative = inhibition, actives largely listed as inhibitors; note: % is set by controls: 0 for no effect and ±100 for the full control effect
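Readout is luminescence from an integrated firefly luciferase in P. falciparum. Red cells, 2% hematocrit and 0.05% parasitemia final, were cultured with compound through two parasite generations (96 hours) at 37 C, 5% CO2.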
HCV inh: HCV inhibition; Huh7.5.1 HCVcc-Cre infection, luciferase reporter, 44 h; Potency, µM (highest dose often 41.8 µM), for the others: top-dose activity change, negative = inhibition, usual class: inhibitors; 340,000 tested, 3.4% active; AID 651820; note: % is set by controls: 0 for no effect and ±100 for the full control effect
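HCVcc-Cre virus at an moi near 0.5 was added right after compound to cells cultured 4 h from seeding (1,000 cells/well). Luciferase activity was determined 44 h later, 15 min after substrate addition at RT.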
NS1 function inh: blocks influenza NS1 protein function; Potency, µM (highest dose often 46.1 µM), for the others: at the highest dose activity, positive = more growth; 270,000 tested, 0.4% active; AID 2326; calls by dose curve; note: actives are rising curves; nearly all actives have a fitted effect of over 50% in size
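Read-out: OD600 growth recovery of NS1-expressing budding yeast. Cells grown overnight at 30C in -URA glucose medium, washed, resuspended and diluted 1:100 in 2% galactose assay medium, pH 6.0. Same strain lacking NS1 served as positive control.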
Pf growth 48h: P. falciparum growth inhibition at 48 hours (one generation) | P. falciparum luciferase growth in erythrocytes, 48 h | Potency, µM (series often up to 28.7 µM), for the others: at the top dose activity change, negative = inhibition, actives largely listed as inhibitors | 310,000 tested, 5.9% active; note: % is set by controls: 0 for no effect and ±100 for the full control effect
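Luciferase-expressing parasites in RBCs, 2% Hct / 0.1% parasitemia final; RPMI 1640 + 0.5% Albumax; 37 C, 5% CO2, one generation; luminescence read-out, lower signal = inhibition.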
VACV mCherry inh: inhibitors of vaccinia virus infection (mCherry reporter signal) | Vaccinia virus mCherry reporter infection, fluorescence | Potency, µM (doses to about 36.5 µM), without a hit: top-dose activity change, negative = inhibition, hits mostly inhibitors | 310,000 tested, 0.63% active | AID 720579; calls by dose curve; tested in A549 cells; note: % is set by controls: 0 for no effect and ±100 for the full control effect; nearly all actives have a fitted effect of over 35% in size
* marks the source's active call; other numbers are inactive results; i = inactive; ? = inconclusive; nt = no result given; [ ] = another dose, or the depositor's remark. Unless noted, calls come from the whole dose curve; as a rule, active = well fitted inhibition curve with a large enough effect; inconclusive = small, poorly fitted or top-dose-only effect, or another doubt; inactive = no such curve, though single readings can be large or run the other way. Potency is the fitted concentration of half-maximal effect.

SMILES	VACV Venus inh	Pf growth 96h	HCV inh	NS1 function inh	Pf growth 48h	VACV mCherry inh
CCOC(=O)c1[nH]ncc1CN1CCCC(C(=O)c2ccc(SC)cc2)C1 (configuration not stated)	-14.4%	?	4.0%	6.9%	?	-23.2%
COc1ccc(C(=O)Nc2nc(-c3ccc([N+](=O)[O-])cc3)c(-c3ccccc3)s2)cc1	2.2%	nt	6.31µM*	nt	nt	nt
Cc1ccc(N2CCN(C(C(=O)Nc3c(C)cccc3C)c3cccc(F)c3)CC2)cc1 (configuration not stated)	-10.1%	nt	nt	nt	nt	-14.9%
O=C(Cc1ccc(-c2ccccc2)cc1)Nc1ccccn1	?	42.3%	?	-30.6%	29.7%	?
COc1ccc(C(=O)c2[nH]c(N)c(C(=O)NCCc3c[nH]c4ccccc34)c2-c2ccc(Cl)cc2)cc1	-12.7%	nt	nt	nt	nt	-10.6%
CC1CN(c2ccc(Cl)cc2)c2nc3c(c(=O)[nH]c(=O)n3C)n2C1 (configuration not stated)	nt	3.0%	4.8%	-2.1%	-2.0%	nt
Cc1ccc(OCCCCn2cnc3ccccc32)cc1	-21.0%	-0.6%	?	nt	30.1%	-2.2%
CCOc1ccc(NC(=O)c2ccccc2NC(=O)CN(C)CC(=O)Nc2ccc(C)cc2)cc1	-18.9%	?	-14.3%	6.9%	10.4µM*	nt
COc1cccc(/C=N/n2c(C)nc3ccccc32)c1OC	nt	38.4%	8.91µM*	-54.5%	1.8%	nt
CCN(CC)Cc1cc(NC2=NS(=O)(=O)c3ccccc32)ccc1OC(=O)C(C)C	nt	nt	-12.0%	-2.6%	nt	nt
CC1(C(=O)Nc2cccc(Oc3ccccc3)c2)Cc2c(-c3ccccc3)ccnc2O1 (configuration not stated)	-27.9%	nt	nt	nt	nt	-16.1%
CN(C)C(=O)C(NC(=O)c1ccccc1)=C(Cl)Cl	-7.3%	13.4%	12.5%	3.9%	19.0%	-0.8%
CN(CCCNC(=O)c1cc2c(Cl)nc3ccccc3c2s1)Cc1ccccc1	?	?	12.6µM*	nt	3.29µM*	-1.0%
Cc1ccccc1OCC(=O)Nc1ccccc1C(=O)N1CCCCC1	-14.1%	10.4µM*	-2.3%	-3.7%	6.5%	-13.1%
COc1ccccc1CC(=O)Nc1cccc(S(=O)(=O)N2CCOCC2)c1	-9.8%	?	?	13.0%	-42.9%	-12.0%
CN1C(=O)N(C)C(NC(=O)Nc2ccccc2)C1NC(=O)Nc1ccccc1 (configuration not stated)	-16.2%	2.33µM*	0.1%	-0.3%	-3.6%	nt
CC1CCCCC1NC(=O)c1ccc(CNc2c(N3CCCC3)c(=O)c2=O)cc1 (configuration not stated)	-6.9%	8.28µM*	?	-6.8%	-1.1%	7.9%
O=S(=O)(c1ccccc1)c1nc(-c2ccco2)oc1NCc1ccccc1	nt	8.28µM*	10.1%	2.6%	nt	nt
O=C(Nc1ccc(Cl)c(S(=O)(=O)N2CCOCC2)c1)C1=NN(c2ccccc2)C(=O)CC1	-6.9%	nt	?	nt	nt	-12.4%
COc1ccc(-c2csc(C(O)(c3ccccc3)C(F)(F)F)n2)cc1 (configuration not stated)	-24.2%	nt	nt	nt	nt	13.7%
CC(C)NC(=O)CSc1nnc(CNC(=O)OC(C)(C)C)n1C	-3.0%	40.2%	11.6%	-12.2%	1.85µM*	-4.1%
COc1cccc(CNC(=O)[C@@H]2CCCN2C(=O)[C@H]2CCCCN2C(=O)c2cccc3ccccc23)c1	-6.6%	nt	nt	nt	nt	i
COc1ccc(-c2cc(NC=O)c3ncc(-c4cccc(C(C)=O)c4)n3c2)cc1	?	nt	nt	nt	nt	12.6µM*
Cc1cccc(N(C(=O)c2snc(C(N)=O)c2N)C(C(=O)NC2CCCC2)c2ccncc2)c1 (configuration not stated)	12.0%	?	7.0%	-8.7%	?	19.2%
CCSc1nc2c(c(=O)[nH]1)C(c1ccncc1)C(C(=O)OC(C)C)=C(C)N2 (configuration not stated)	-20.6%	10.4µM*	7.5%	-21.5%	?	-0.6%
SMILES	VACV Venus inh	Pf growth 96h	HCV inh	NS1 function inh	Pf growth 48h	VACV mCherry inh
Cc1ccc(OCc2ccc(-c3nc(C#N)c(NCc4ccccc4Cl)o3)o2)cc1	-22.2%	nt	nt	nt	nt	-22.3%
C=CCSc1nc2ccccc2n1S(=O)(=O)c1ccc(C)cc1	6.0%	28.7%	2.1%	-7.6%	20.0%	nt
CCOC(=O)N1CCN(C(=O)CN(Cc2ccccc2)S(C)(=O)=O)CC1	-1.3%	244.4%	12.1%	0.6%	-5.9%	-1.8%
CC(=O)N=c1c(C#N)cc2c(=O)n3ccccc3nc2n1CCCOC(C)C	nt	0.0%	0.4%	6.7%	2.8%	nt
NC(CCc1ccccc1)c1csc(NC(=O)Nc2cccc(Cl)c2)n1 (configuration not stated)	-24.5%	nt	nt	nt	nt	-8.2%
CCOc1cccc(C2C(C(=O)c3ccco3)=C(O)C(=O)N2Cc2ccncc2)c1 (configuration not stated)	-15.9%	2.62µM*	?	-12.8%	5.1%	-19.7%
CCCN(CC(=O)Nc1ccccc1OC)C(=O)CN1C(=O)NC2(CCCCC2)C1=O	-18.5%	-21.5%	15.7%	nt	?	-6.7%
CCn1cc(C2C3=C(CC(C)(C)CC3=O)N(c3ccccc3)C3=C2C(=O)CC(C)(C)C3)c(C)n1	-14.2%	8.28µM*	-6.7%	-5.0%	?	-15.0%
Cn1c(NC(=O)C[n+]2cc(-c3ccc(Cl)cc3)n3c2CCC3)cc(=O)n(C)c1=O	-21.6%	0.329µM*	6.1%	-0.8%	4.15µM*	i
Cc1nc(-c2ccccc2)sc1CCNC(=O)C(=O)Nc1ccc(F)c(Cl)c1	-1.4%	nt	nt	nt	nt	2.9%
CCc1noc(C)c1C(=O)N(CCC(C)C)c1c(N)n(Cc2ccccc2)c(=O)[nH]c1=O	-7.5%	16.6%	22.8%	nt	?	-19.6%
CCC1CN(C(=O)NCc2ccccc2)c2cc(Cl)ccc2O1 (configuration not stated)	-7.0%	?	5.62µM*	-2.5%	-14.2%	-2.3%
COc1ccccc1C(=O)N/C(=C/c1ccc(Br)cc1)C(=O)NCCCn1ccnc1	nt	?	-21.9%	3.5%	?	nt
O=C(Nc1cccc(C2=NCCN2)c1)Nc1cccc(C2=NCCN2)c1	?	1.2µM*	-60.2%	nt	1.69µM*	-22.0%
O=C(CCCN1C(=O)C2CC=CCC2C1=O)Nc1ccccc1Cl (configuration not stated)	nt	2.6%	8.8%	2.4%	-2.3%	nt
CC(C)c1ccc(C2c3[nH]c4ccccc4c3C[C@H]3C(=O)N(c4ccccc4C(=O)N4CCC(C(=O)O)CC4)C(=O)N23)cc1 (some centres not stated)	0.3%	1.47µM*	6.3%	-18.1%	1.65µM*	-1.7%
CC1CCc2cc(F)ccc2N1C(=O)CCC(=O)O (configuration not stated)	-14.0%	86.5%	-2.8%	-1.1%	12.3%	nt
O=C(NC(=S)Nc1cc(C(F)(F)F)ccc1N1CCOCC1)c1sc2ccccc2c1Cl	nt	3.29µM*	0.1%	1.7%	2.08µM*	nt
COc1cc(=O)n(C)c2ccccc12	-11.8%	-0.1%	-9.0%	-0.6%	-4.7%	-10.8%
CN(C)C(=O)CN1CCN(Cc2cn(C)nc2-c2ccc3c(c2)OCCO3)CC1	-12.1%	10.4µM*	18.7%	6.7%	10.2%	-3.1%
